TGFb SMAD3 inh – TGF-b pathway inhibition | HepG2 CAGA-GFP TGF-b/SMAD3 reporter, GFP fluorescence, 18 h; TGF-beta stimulated, 500 pg/mL final | Potency, µM (titrated, usually from 46.1 µM), for inactives: top-dose activity, negative = inhibition, most hits filed as inhibitors | hit rate 1.2% among 410,000 | AID 588855; note: % is set by controls: 0 for no effect and ±100 for the full control effect; nearly all actives have a fitted effect of over 65% in size
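GFP signal (ex488/em500-530) from TGF-beta-stimulated HEPG2 CAGA-GFP cells, 500 pg/mL final, 18 h at 37 degrees C in DMEM plus 1% FBS, normalized to unstimulated and DMSO-stimulated controls.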
DT40 TDP1 no CPT – qHTS for Inhibitors of human tyrosyl-DNA phosphodiesterase 1 (TDP1): qHTS in cells in absence of CPT; DT40 Tdp1-/- hTDP1 cells, no CPT, ATP luminescence, 48 h; Potency, µM (doses to about 46.2 µM), for inactives: at the top dose activity change, negative = growth inhibition, actives largely listed as inhibitors; hit rate 15% among 420,000; AID 686978, 2013; note: % is set by controls: 0 for no effect and ±100 for the full control effect; nearly all actives have a fitted effect of over 55% in size
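Camptothecin absent (DMSO only). Human TDP1-complemented DT40 knockout cells, 400 cells/well, 37 °C for minimum 48 hr; ATP measured via CellTiter-Glo, 30 min dark incubation, luminescence.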
HT1080NT lethal – kills 2HG-producing HT-1080-NT fibrosarcoma cells; Potency, µM (doses to about 46.1 µM), for inactives: at the highest dose activity, negative = less viability, most hits filed as cytotoxic; HT-1080-NT fibrosarcoma viability, CellTiter-Glo ATP luminescence, 48 h; hit rate 1.6% among 360,000;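 note: NT is the 2HG producing partner of a matched IDH1 knockdown line; 0% = DMSO-treated cells and -100% = media-only wells without cells; nearly all actives have a fitted effect of over 55% in size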
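Luminescent CellTiter-Glo readout after 48 hours of compound exposure at 37 degrees C defined viability of HT-1080-NT cells. Activity was normalized to DMSO wells and cell-free media wells; concentration-response curves were fitted and assigned curve classes.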
HT1080 IDH1KD tx – toxicity to HT-1080 IDH1 knockdown cells (counter line); HT-1080 IDH1 knockdown viability, ATP luminescence, 48 h; Potency, µM (top dose mostly 46.1 µM), for the others: at the highest dose activity, negative = toxicity, most hits filed as cytotoxic; hit rate 2% among 360,000;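 note: 0% = DMSO wells and -100% = cell-free medium wells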
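In this qHTS, HT-1080 cells depleted of IDH1 are exposed for 48 h at 37 °C to compound titrations. Toxicity is scored from CellTiter-Glo luminescence, with DMSO as full viability and medium alone as none.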
DT40 TDP1 CPT – DT40-hTDP1 cell growth loss with CPT | Potency, µM (highest dose often 46.2 µM), for inactives: at the highest dose activity change, negative = growth inhibition, hits mostly inhibitors | chicken DT40 Tdp1-/-;hTDP1 cells + 20 nM CPT, ATP luminescence, 48 h | hit rate 12% among 420,000 | AID 686979; note: % is set by controls: 0 for no effect and ±100 for the full control effect; nearly all actives have a fitted effect of over 55% in size
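Chicken DT40 Tdp1-/- cells stably complemented with human TDP1 were seeded at 400 cells/well in medium containing 20 nM camptothecin, exposed to pin-transferred compounds, and grown at 37 °C for at least 48 hr. Viability was read as ATP luminescence.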
HepG2 viability – counter-screen for TGF-b inhibitors: cytotoxicity in HepG2 cells; HepG2 CAGA-GFP viability, ATP luminescence, 18 h; Potency, µM (series often up to 46.1 µM), for the others: at the highest dose activity change, negative = cytotoxicity, actives largely listed as cytotoxic; hit rate 0.76% among 410,000
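HepG2 CAGA-GFP cells (1000/well, DMEM with 1% FBS) received compound, then TGF-beta at 500 pg/mL final, and were incubated 18 hours at 37 degrees C. Viability was read by CellTiter-Glo luminescence. Media-only wells were set as complete cell-killing and DMSO as no toxicity.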
* hit, by the source's call; u = inconclusive; x = no result shown. Sampled rows, rich in hits. Any-hit rate of the full collection: about 17%. Calls come from the whole dose curve; as a rule, active = well fitted curve in the direction sought with a large enough effect; inconclusive = small, poorly fitted or top-dose-only effect, or another doubt; inactive = no such curve, though single readings can be large; an effect the other way counts as inactive or inconclusive. Potency is the fitted concentration of half-maximal effect.

SMILES	TGFb SMAD3 inh	DT40 TDP1 no CPT	HT1080NT lethal	HT1080 IDH1KD tx	DT40 TDP1 CPT	HepG2 viability
CN(c1ccccc1C(=O)O)S(=O)(=O)c1ccc2[nH]c(=O)oc2c1	x	-5%	x	x	-3%	-2%
Cc1c(C(=O)O)cnc2c([N+](=O)[O-])cnn12	-15%	18µM*	11%	4%	10µM*	-6%
Cc1ccc(/C=C2/C(=O)ON=C2c2ccccc2)o1	-25%	15µM*	-4%	0%	21µM*	-7%
Cc1ccccc1C(=O)Nc1cccc(-c2nc3cccnc3s2)c1	2%	18µM*	x	x	u	-16%
CC1CC(C)CN(CCCCOc2ccc([N+](=O)[O-])cc2)C1 (stereo not drawn)	-1%	u	-4%	-1%	6%	-8%
CN1CCN(c2ccc(Nc3ccnc4cc(Cl)ccc34)cc2)CC1	-33%	5.8µM*	u	21µM*	4.6µM*	-31%
O=C(COc1cccc(Cl)c1)N1CCC(c2nc3ccccc3o2)CC1	0%	u	x	x	u	-23%
NS(=O)(=O)c1ccc(NC(=S)N2CCN(C(=O)C3CCCO3)CC2)cc1 (stereo not drawn)	0%	18%	14%	2%	-4%	-1%
CS(=O)(=O)N1CCCCC1c1cc(C(=O)NCc2ccc(Cl)c(Cl)c2)no1 (stereo not drawn)	0%	u	-2%	-8%	u	-12%
CC1(C)Cc2c(sc(NC(=O)C(=O)N3CCOCC3)c2C(N)=O)CO1	1%	20%	7%	-1%	-18%	12%
COc1cccc(C(C)NC(=O)Nc2ccccc2Cl)c1 (stereo not drawn)	-13%	u	-4%	-11%	21µM*	-19%
O=C(c1n[nH]c2c1CCCC2)N1CCOc2ccc(C(O)C3CCCCC3)cc2C1 (stereo not drawn)	x	-27%	x	x	-25%	x
CC(C)(O)CC[C@H](OC(=O)c1ccccc1)[C@](C)(O)[C@H]1CC[C@@]2(O)C3=CC(=O)[C@@H]4C[C@@H](O)[C@H](O)C[C@]4(C)C3CC[C@]12C (stereo partly drawn)	32%	-1%	6%	8%	7%	-40%
O=c1cc(-c2ccc3c(c2)OCCO3)oc2ccc(Cl)cc12	-3%	u	24%	13%	u	-1%
O=C(CSc1oc(-c2ccco2)nc1S(=O)(=O)c1ccc(Br)cc1)c1ccccc1	-22%	u	x	x	u	-13%
COc1ccc(CC(=O)Nc2nc3c(s2)CC(C(C)(C)C)CC3)cc1 (stereo not drawn)	u	u	x	x	u	-50%
CCOc1ccc(NC(=O)CSc2cn(CC(=O)N3CCOCC3)c3ccccc23)cc1	-2%	-29%	x	x	u	2%
COc1cccc(Cn2cnc3c(NS(=O)(=O)c4ccc(Cl)cc4Cl)c(C)c(C)cc32)c1	u	u	-18%	-14%	u	-36%
Cc1cc([N+](=O)[O-])ccc1NC(=O)CN1C2CCC1CC(NC(=O)NC13CC4CC(CC(C4)C1)C3)C2 (stereo not drawn)	-21%	5.2µM*	-3%	-10%	15µM*	-21%
Cc1ccc(-n2nc3c(n2)/C(=N/O)CC/C3=N\O)cc1	-25%	16µM*	-6%	-24%	u	-59%
CC1=CC(C)(C)N(C(=O)CNC2CCCC2)c2cc(C)ccc21	-17%	26µM*	-17%	-1%	u	-39%
COC(=O)C1=CN(c2ccc(N3CCOCC3)cc2)C(N)=C(C#N)C1c1cccc(F)c1 (stereo not drawn)	x	8.2µM*	-24%	-12%	u	x
